Assays:
[1] = target: Death-associated protein kinase 1 (Homo sapiens) (UniProt P53355); details: at 10 µM
[2] = target: Death-associated protein kinase 2 (Homo sapiens) (UniProt Q9UIK4); details: at 1 µM
[3] = target: Death-associated protein kinase 2 (Homo sapiens) (UniProt Q9UIK4); details: at 10 µM
[4] = target: T1, Serine/threonine-protein kinase DCLK2 (Homo sapiens) (UniProt Q8N568); details: at 1 µM
T1 sequence (whole entry): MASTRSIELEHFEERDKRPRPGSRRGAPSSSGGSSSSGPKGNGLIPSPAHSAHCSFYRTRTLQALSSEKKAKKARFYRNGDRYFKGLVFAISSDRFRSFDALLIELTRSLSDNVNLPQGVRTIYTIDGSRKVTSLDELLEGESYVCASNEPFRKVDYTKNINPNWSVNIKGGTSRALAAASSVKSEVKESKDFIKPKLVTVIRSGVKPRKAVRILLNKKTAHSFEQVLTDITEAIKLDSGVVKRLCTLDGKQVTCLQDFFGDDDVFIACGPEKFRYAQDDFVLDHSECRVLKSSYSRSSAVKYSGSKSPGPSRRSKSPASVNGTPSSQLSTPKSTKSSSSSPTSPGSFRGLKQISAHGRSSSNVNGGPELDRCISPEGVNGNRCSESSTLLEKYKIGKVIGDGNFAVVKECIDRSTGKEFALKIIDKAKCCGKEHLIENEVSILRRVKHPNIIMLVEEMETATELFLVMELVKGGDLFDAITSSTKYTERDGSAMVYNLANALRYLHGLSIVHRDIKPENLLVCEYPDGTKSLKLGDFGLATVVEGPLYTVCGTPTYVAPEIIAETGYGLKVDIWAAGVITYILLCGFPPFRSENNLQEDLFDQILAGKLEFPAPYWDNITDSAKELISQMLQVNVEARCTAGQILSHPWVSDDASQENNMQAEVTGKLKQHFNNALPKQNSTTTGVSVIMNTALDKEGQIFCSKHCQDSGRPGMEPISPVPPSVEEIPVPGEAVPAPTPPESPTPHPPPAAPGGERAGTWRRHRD

[5] = target: T1, Serine/threonine-protein kinase DCLK2 (Homo sapiens); details: at 10 µM
[6] = target: T2, Discoidin domain-containing receptor 2 (Homo sapiens) (UniProt Q16832); details: at 1 µM
T2 sequence (whole entry): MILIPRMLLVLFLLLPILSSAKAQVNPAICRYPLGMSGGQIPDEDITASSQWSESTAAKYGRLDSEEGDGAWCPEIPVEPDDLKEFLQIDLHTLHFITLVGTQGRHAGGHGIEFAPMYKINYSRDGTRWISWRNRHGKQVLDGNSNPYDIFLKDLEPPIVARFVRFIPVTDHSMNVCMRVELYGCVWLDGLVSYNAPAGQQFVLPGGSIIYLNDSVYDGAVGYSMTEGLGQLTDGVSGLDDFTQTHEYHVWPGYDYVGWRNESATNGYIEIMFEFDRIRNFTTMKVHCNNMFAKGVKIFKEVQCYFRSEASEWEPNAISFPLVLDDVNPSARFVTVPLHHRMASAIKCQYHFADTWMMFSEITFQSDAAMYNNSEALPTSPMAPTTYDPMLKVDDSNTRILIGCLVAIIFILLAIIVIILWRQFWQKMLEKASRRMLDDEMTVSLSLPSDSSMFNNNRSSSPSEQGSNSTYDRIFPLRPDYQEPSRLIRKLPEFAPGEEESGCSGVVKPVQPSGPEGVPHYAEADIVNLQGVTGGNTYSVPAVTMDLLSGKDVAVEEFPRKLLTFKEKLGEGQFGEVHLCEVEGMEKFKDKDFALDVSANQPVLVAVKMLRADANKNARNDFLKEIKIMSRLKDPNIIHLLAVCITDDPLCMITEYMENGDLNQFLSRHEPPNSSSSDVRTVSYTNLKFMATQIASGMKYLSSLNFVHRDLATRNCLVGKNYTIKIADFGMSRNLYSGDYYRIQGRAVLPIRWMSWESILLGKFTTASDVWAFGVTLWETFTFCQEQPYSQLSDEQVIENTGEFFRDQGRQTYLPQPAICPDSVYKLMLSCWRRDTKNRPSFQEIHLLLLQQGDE

[7] = target: T2, Discoidin domain-containing receptor 2 (Homo sapiens); details: at 10 µM
[8] = target: T3, Myotonin-protein kinase (Homo sapiens) (UniProt Q09013); details: at 1 µM
T3 sequence (whole entry): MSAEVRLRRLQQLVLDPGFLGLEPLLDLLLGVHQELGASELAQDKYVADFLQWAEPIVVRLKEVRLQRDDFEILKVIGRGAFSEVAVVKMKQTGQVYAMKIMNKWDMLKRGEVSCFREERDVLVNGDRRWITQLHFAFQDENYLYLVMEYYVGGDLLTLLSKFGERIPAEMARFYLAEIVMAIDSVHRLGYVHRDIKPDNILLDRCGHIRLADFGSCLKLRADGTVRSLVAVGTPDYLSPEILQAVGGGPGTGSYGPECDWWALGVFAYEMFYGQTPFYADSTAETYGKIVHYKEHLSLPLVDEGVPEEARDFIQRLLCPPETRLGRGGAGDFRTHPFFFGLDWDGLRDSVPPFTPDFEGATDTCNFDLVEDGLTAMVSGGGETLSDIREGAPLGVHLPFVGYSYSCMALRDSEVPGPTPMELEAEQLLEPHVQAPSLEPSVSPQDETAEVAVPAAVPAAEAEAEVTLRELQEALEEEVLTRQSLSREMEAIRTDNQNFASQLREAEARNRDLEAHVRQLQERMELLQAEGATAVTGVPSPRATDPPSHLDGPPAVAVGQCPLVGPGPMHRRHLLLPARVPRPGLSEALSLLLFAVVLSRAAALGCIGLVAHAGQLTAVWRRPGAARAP

[9] = target: T3, Myotonin-protein kinase (Homo sapiens); details: at 10 µM
[10] = target: T4, Serine/threonine-protein kinase 17A (Homo sapiens) (UniProt Q9UEE5); details: at 1 µM
T4 sequence (whole entry): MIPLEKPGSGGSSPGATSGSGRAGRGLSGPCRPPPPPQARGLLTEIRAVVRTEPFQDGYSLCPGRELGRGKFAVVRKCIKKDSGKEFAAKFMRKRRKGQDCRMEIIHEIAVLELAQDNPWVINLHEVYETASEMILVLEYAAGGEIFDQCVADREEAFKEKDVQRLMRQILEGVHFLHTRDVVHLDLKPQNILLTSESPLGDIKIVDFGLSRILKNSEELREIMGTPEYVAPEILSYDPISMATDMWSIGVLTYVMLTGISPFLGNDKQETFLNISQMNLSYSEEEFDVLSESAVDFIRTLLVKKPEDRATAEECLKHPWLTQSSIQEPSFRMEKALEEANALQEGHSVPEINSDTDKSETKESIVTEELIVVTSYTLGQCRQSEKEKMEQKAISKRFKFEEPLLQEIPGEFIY

Chain of Death-associated protein kinase 1 (Homo sapiens) (P53355 whole entry, looked up): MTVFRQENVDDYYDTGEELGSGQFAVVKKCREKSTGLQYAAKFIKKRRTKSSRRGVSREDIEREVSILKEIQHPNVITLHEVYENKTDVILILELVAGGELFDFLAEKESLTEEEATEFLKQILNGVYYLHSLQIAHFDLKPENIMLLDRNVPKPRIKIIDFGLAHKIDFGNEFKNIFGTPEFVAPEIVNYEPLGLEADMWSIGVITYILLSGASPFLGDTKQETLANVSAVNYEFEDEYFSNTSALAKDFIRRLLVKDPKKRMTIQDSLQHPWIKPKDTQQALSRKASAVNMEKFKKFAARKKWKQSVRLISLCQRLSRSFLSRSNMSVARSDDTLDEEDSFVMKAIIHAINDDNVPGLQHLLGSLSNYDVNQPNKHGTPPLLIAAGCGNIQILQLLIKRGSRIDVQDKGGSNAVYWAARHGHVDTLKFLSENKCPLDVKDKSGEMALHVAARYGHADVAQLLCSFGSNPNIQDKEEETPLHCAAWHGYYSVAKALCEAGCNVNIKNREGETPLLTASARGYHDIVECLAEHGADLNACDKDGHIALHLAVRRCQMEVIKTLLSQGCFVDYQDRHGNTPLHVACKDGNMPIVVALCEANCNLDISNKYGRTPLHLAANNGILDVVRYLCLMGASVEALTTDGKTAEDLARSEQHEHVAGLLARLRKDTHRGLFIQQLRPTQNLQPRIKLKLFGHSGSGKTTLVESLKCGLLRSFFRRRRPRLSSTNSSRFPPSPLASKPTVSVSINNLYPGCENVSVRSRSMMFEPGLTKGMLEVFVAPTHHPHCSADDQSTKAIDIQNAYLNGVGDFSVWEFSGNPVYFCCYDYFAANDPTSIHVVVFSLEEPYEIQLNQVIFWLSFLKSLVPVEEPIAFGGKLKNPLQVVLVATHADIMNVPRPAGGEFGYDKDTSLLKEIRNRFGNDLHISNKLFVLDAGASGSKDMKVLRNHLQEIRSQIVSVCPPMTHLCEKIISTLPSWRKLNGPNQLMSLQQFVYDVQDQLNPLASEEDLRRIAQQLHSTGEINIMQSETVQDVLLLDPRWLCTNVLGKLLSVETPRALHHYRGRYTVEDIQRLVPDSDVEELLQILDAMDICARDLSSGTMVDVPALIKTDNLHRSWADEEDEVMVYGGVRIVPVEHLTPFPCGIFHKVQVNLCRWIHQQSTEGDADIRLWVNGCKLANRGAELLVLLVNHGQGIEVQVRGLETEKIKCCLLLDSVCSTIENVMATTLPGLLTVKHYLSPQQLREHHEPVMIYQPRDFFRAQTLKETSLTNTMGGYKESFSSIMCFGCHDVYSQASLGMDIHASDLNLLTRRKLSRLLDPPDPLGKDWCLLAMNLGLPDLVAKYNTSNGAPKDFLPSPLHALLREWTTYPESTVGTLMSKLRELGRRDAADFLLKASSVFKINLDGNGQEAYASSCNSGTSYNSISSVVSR
Chain of Death-associated protein kinase 2 (Homo sapiens) (Q9UIK4 whole entry, looked up): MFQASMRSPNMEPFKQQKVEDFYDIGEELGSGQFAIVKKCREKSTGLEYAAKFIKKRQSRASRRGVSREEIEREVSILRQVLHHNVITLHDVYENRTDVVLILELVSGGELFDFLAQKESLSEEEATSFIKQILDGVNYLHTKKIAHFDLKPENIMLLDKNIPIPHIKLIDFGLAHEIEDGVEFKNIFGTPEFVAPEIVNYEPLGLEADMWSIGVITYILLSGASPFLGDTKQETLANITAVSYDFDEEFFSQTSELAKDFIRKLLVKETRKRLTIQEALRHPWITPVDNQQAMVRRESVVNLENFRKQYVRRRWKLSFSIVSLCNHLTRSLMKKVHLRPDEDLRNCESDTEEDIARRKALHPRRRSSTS

Compound	residual activity [1] [%]	residual activity [2] [%]	residual activity [3] [%]	residual activity [4] [%]	residual activity [5] [%]	residual activity [6] [%]	residual activity [7] [%]	residual activity [8] [%]	residual activity [9] [%]	residual activity [10] [%]
CCC(=O)Nc1ccc2ncnc(Nc3cccc(Br)c3)c2c1	93	98	107	79	100	92	82	112	118	95
O=C(O)c1ccc2c3c1cccc3c(=O)n1c3ccccc3nc21	47	31	1	117	68	99	101	92	83	42
COc1cc2ncnc(Nc3ccc(Oc4ccccc4)cc3)c2cc1OC	106	99	118	82	252	113	103	98	139	81
c1ccc2c(-c3ccncc3)c[nH]c2c1	91	100		75	98		97	147	132	102
N#CCCc1ccc2c(c1)-c1[nH]c3ccc([N+](=O)[O-])cc3c1CC(=O)N2										11
Cc1cncc2cccc(S(=O)(=O)N3CCCN(C(=O)CN)C[C@H]3C)c12	85	90		66	35	126	94			
O=C1Nc2ccc(Br)cc2/C1=C\c1cc2c([nH]1)CCCC2						110		115	130	48
COc1cc2ncc(-c3ccccc3)nc2cc1OC	78	83			52		92			124
O=[N+]([O-])c1ccc(-c2nc(-c3ccc(F)cc3)c(-c3ccncc3)[nH]2)cc1	65	108	101	117	111	77	52	96	93	116
Cn1nc2c3c(cccc31)C(=O)c1ccccc1-2	77	93	76	75	89	100	104	127	84	50
CC(=O)c1ccc(N2CCOCC2)cc1O	89	100		75	74	112	97	112	130	
O=C1NC(=O)c2c1c1c3ccccc3[nH]c1c1[nH]c3cc(Br)ccc3c21	92	98	71	83	96	101	98	115	97	67
COc1cccc(-c2cc(=O)c3ccccc3o2)c1N	90	99	99	107	120	91		122	96	101
Cc1cccc(-c2[nH]c(C(C)(C)C)nc2-c2ccc3c(c2)OCO3)n1	77			86	99		98	145	143	
O=C(Nc1cccc(Nc2nccc(Nc3cccc(C(F)(F)F)c3)n2)c1)C1CC1	60	93	68	82	102	79	30	72	125	73
c1ccc(-c2n[nH]c3c2oc2ccccc23)cc1	98			82	74			146	121	43
Cn1cnc2cc3c(Nc4cccc(Br)c4)ncnc3cc21	99	96	113	102	110	75	60	112	111	64
Cc1nc(-c2ccccc2)c(-c2ccncc2)o1	95	99		124	113	50	36	104	102	120
Oc1c2ccccc2c2c3c(cccc13)N=N2	68	87	43	116	51	93	92		68	6

Compound	residual activity [1] [%]	residual activity [2] [%]	residual activity [3] [%]	residual activity [4] [%]	residual activity [5] [%]	residual activity [6] [%]	residual activity [7] [%]	residual activity [8] [%]	residual activity [9] [%]	residual activity [10] [%]
N#CC(C#N)=C(N)/C(C#N)=C/c1ccc(O)cc1	92	99	97	94	47	116	97		148	91
Nc1n[nH]c2nnc(-c3c(-c4ccccc4)nn4ccccc34)cc12	88	95	99	128	75	94	74	92	75	83
COc1cc2ncnc(Nc3ccc(NC(=O)c4ccccc4)cc3)c2cc1OC	83	98	106	99	104		89	110	145	75
O=Nc1c(-c2c(O)[nH]c3ccccc23)[nH]c2ccccc12	67	73	23	119	74	94	87	109	83	6
COc1cc2ncnc(Nc3ccc(O)c(Br)c3)c2cc1OC	76		77	73	96	90	55	105	116	77
O=C(Nc1cccc(Nc2cc(Nc3cccc(C(F)(F)F)c3)ncn2)c1)C1CC1	100	91	91	92	109	81	94	100	106	81
Nc1nc(Nc2ccc(S(N)(=O)=O)cc2)nn1C(=S)Nc1c(F)cccc1F		84	43	13	2	74	28	122	31	1
O=C1NC(=O)c2cc(Nc3ccc(F)cc3)c(Nc3ccc(F)cc3)cc21	76	77	84	76	89	92	51	125	129	105
O=c1cc(-c2cccc3c2Sc2ccccc2S3)oc(N2CCOCC2)c1	81	106	89	118	85	93	100	120	105	106
CC[n+]1c(/C=C/N(C)c2ccccc2)n(-c2ccccc2)c2ccc(-c3nc4ccccc4s3)cc21	51	100	99	110	102	116	88	120	121	119
CCN(CC)C(=O)c1ccc(Nc2nc(OCC3CCCCC3)c3nc[nH]c3n2)cc1	54	96	68		99	93	66			23
O=C1c2ccccc2-[n+]2ccc3c([nH]c4ccccc43)c21	84	95	96	105	94	78	84	101	80	104
N#Cc1cnc2cnc(NCc3cccnc3)cc2c1Nc1ccc(F)c(Cl)c1	55	14	2			80	53	100	69	30
Cc1cc2ncc(-c3ccccc3)nc2cc1C	88	99		95	67	102	90	97	135	70
CN(C)CCCn1cc(C2=C(c3c[nH]c4ccccc34)C(=O)NC2=O)c2ccccc21	75	72	33		88	113	82	31	25	108
O=C1NC(=O)/C(=C/c2ccc3c(c2)OC(F)(F)O3)S1	81	95	96	110	66	130	105	104	104	118
CO[C@@H]1[C@H](N(C)C(=O)c2ccccc2)C[C@H]2O[C@]1(C)n1c3ccccc3c3c4c(c5c6ccccc6n2c5c31)C(=O)NC4	72	71	54	75	38	106	69		90	16
c1ccc(-c2n[nH]cc2-c2ccnc3ccccc23)nc1	88	103			101	102	98	127	140	
CO[C@H]1C[C@@H]2CC[C@@H](C)[C@@](O)(O2)C(=O)C(=O)N2CCCC[C@H]2C(=O)O[C@H]([C@H](C)C[C@@H]2CC[C@@H](O)[C@H](OC)C2)CC(=O)[C@H](C)/C=C(\C)[C@@H](O)[C@@H](OC)C(=O)[C@H](C)C[C@H](C)/C=C/C=C/C=C/1C	108	93	110	137	360	115	110	145	139	113
